Rows were chosen to be rich in hits. Some 19% of all compounds tested hit in one or more screens of this group.
TDP1 cell CPT – qHTS for Inhibitors of human tyrosyl-DNA phosphodiesterase 1 (TDP1): qHTS in cells in presence of CPT; chicken DT40 Tdp1-/-;hTDP1 cells + 20 nM CPT, ATP luminescence, 48 h; Potency, µM (highest dose often 46.2 µM), hits mostly inhibitors; 420,000 tested, 12% active; further: nearly all actives have a fitted effect of over 55% in size
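Cell growth measured by CellTiter-Glo luminescence after a minimum 48 h, 37 C compound exposure with 20 nM CPT in Tdp1-knockout DT40 cells stably expressing hTDP1, seeded 400/well; qHTS titration format.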
IL1B secr inh – qHTS for Inhibitors of Inflammasome Signaling: IL-1-beta AlphaLISA Primary Screen | THP-1 LPS/ATP IL-1B secretion, AlphaLISA, 16 h; active compounds read low | activity change, % at 57.5 µM | 360,000 tested, 4.7% active; in the data active means activity change below about -50%; inconclusive means mostly about -30% to -49%
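THP-1 cells pretreated 1 hr with compounds (up to 57.5 uM final), then stimulated with LPS (250 ng/mL final) plus ATP (1.25 mM final); secreted IL-1B measured by AlphaLISA after 16 hr, decreased signal indicating inhibition.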
HT1080 IDH1KD tx – qHTS for induction of synthetic lethality in tumor cells producing 2HG: qHTS for the HT-1080-IDH1KD cell line | HT-1080 IDH1 knockdown viability, ATP luminescence, 48 h | Potency, µM (doses to about 46.1 µM), most hits filed as cytotoxic | 360,000 tested, 2% active | AID 686971, 2013
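% activity derives from luminescence (CellTiter-Glo), normalised to DMSO and no-cell wells. HT-1080-IDH1KD cells, 750/well, had 48 h compound exposure at 37 °C.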
DT40 TDP1 no CPT – qHTS for Inhibitors of human tyrosyl-DNA phosphodiesterase 1 (TDP1): qHTS in cells in absence of CPT; 420,000 tested, 15% active; Potency, µM (titrated, usually from 46.2 µM), actives largely listed as inhibitors; DT40 Tdp1-/- hTDP1 cells, no CPT, ATP luminescence, 48 h; AID 686978, 2013; further: nearly all actives have a fitted effect of over 55% in size
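A cellular qHTS used chicken DT40 cells lacking endogenous Tdp1 but carrying stably transfected human TDP1. Compounds were applied without camptothecin, and cell growth kinetics were judged by ATP-dependent luminescence after ≥48 hr.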
HT1080NT lethal – qHTS for induction of synthetic lethality in tumor cells producing 2HG: qHTS for the HT-1080-NT fibrosarcoma cell line; HT-1080-NT fibrosarcoma viability, CellTiter-Glo ATP luminescence, 48 h; Potency, µM (doses to about 46.1 µM), usual class: cytotoxic; 360,000 tested, 1.6% active; AID 686970, 2013;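 further: NT is the 2HG producing partner of a matched IDH1 knockdown line; nearly all actives have a fitted effect of over 55% in size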
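HT-1080-NT fibrosarcoma cells (2HG-overproducing), 750 cells/well in RPMI with 5% FBS, dosed after 2 h and incubated 48 h at 37C. CellTiter-Glo luminescence normalized to DMSO and no-cell wells; concentration-response curves fitted and classed.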
Hits are given with their value. Unless noted, the call rests on the fitted dose curve; in most records, active means well fitted curve in the direction sought with a large enough effect; inconclusive means small, poorly fitted or top-dose-only effect, or another doubt; inactive means no such curve, though single readings can be large; an effect the other way counts as inactive or inconclusive.

How did Cc1cc(N)n2nc(-c3ccccc3)c(-c3ccccc3)c2n1 do in these assays?
TDP1 cell CPT: 1.46µM; IL1B secr inh: inactive; HT1080 IDH1KD tx: inactive; DT40 TDP1 no CPT: 1.64µM; HT1080NT lethal: inactive

How did CCOC(=O)C1=C(O)/C(=C\c2cc(C)n(-c3ccccc3F)c2C)N=C1C do in these assays?
TDP1 cell CPT: 12µM; IL1B secr inh: inactive; HT1080 IDH1KD tx: inactive; DT40 TDP1 no CPT: 23µM; HT1080NT lethal: inactive

What do the screens show for `O=C(/C=C/c1cccs1)c1cc(F)ccc1OC(=O)N1CCOCC1`?
TDP1 cell CPT: 23µM; IL1B secr inh: -54; HT1080 IDH1KD tx: inactive; DT40 TDP1 no CPT: inconclusive; HT1080NT lethal: inactive

What do the screens show for `Cn1c(=O)cc(OCC(=O)NCCCN2CCN(c3ccccc3F)CC2)c2ccccc21`?
TDP1 cell CPT: inconclusive; IL1B secr inh: inactive; HT1080 IDH1KD tx: inactive; DT40 TDP1 no CPT: inconclusive; HT1080NT lethal: inactive

What do the screens show for `Cc1c(NC(=O)Nc2cccc(C(F)(F)F)c2)c(=O)n(-c2ccccc2)n1C`?
TDP1 cell CPT: inactive; IL1B secr inh: inactive; HT1080 IDH1KD tx: inactive; DT40 TDP1 no CPT: inactive; HT1080NT lethal: inactive

What do the screens show for `COc1ccccc1OCCNC(=O)c1ccc2c(c1)OCCO2`?
TDP1 cell CPT: inactive; IL1B secr inh: inactive; HT1080 IDH1KD tx: inactive; DT40 TDP1 no CPT: inconclusive; HT1080NT lethal: inactive

How did Cc1ccc(NC(=O)c2nc(S(=O)(=O)Cc3ccccc3C)ncc2Cl)cc1C do in these assays?
TDP1 cell CPT: 1.46µM; IL1B secr inh: -100.2; HT1080 IDH1KD tx: 16.4µM; DT40 TDP1 no CPT: 1.64µM; HT1080NT lethal: inconclusive

What do the screens show for `CC(C)C[C@@H]1O[C@H](CCc2ccccc2)Cc2[nH]c(=S)[nH]c(=O)c21`?
TDP1 cell CPT: inconclusive; IL1B secr inh: inactive; HT1080 IDH1KD tx: inconclusive; DT40 TDP1 no CPT: inconclusive; HT1080NT lethal: inconclusive

How did Cc1cccc(C(=O)N2CCN(c3ccc(C(F)(F)F)cn3)CC2)c1C do in these assays?
TDP1 cell CPT: 13µM; IL1B secr inh: inactive; HT1080 IDH1KD tx: inactive; DT40 TDP1 no CPT: 20.6µM; HT1080NT lethal: inactive

What do the screens show for `CC(CC(=O)Nc1nc2ccccc2[nH]1)c1ccccc1` (configuration not stated)?
TDP1 cell CPT: inconclusive; IL1B secr inh: inactive; HT1080 IDH1KD tx: inactive; DT40 TDP1 no CPT: inconclusive; HT1080NT lethal: inactive

What do the screens show for `CC(C)c1ccc(NC(=O)NCc2cccnc2)cc1`?
TDP1 cell CPT: inactive; IL1B secr inh: inactive; HT1080 IDH1KD tx: inactive; DT40 TDP1 no CPT: inactive; HT1080NT lethal: inactive

Results for CCOC(=O)c1nc(C)sc1-c1ccnn1S(=O)(=O)c1ccc(C)cc1 ?
TDP1 cell CPT: inactive; IL1B secr inh: inactive; HT1080 IDH1KD tx: inactive; DT40 TDP1 no CPT: inconclusive; HT1080NT lethal: inactive

How did CCS(=O)(=O)c1ncc(Cl)c(C(=O)Nc2ccc(S(=O)(=O)N3CCC(C)CC3)cc2)n1 do in these assays?
TDP1 cell CPT: 1.84µM; IL1B secr inh: -103.9; HT1080 IDH1KD tx: 3.66µM; DT40 TDP1 no CPT: 2.59µM; HT1080NT lethal: 2.91µM

How did COc1ccc2c(c1)cc1c(=O)n(CC(=O)NC(C)C)nc(C)n12 do in these assays?
TDP1 cell CPT: inactive; DT40 TDP1 no CPT: inactive

What do the screens show for `C=CCNc1nc(N)c([N+](=O)[O-])c(Nc2ccccc2OC)n1`?
TDP1 cell CPT: inconclusive; IL1B secr inh: inactive; HT1080 IDH1KD tx: inactive; DT40 TDP1 no CPT: inactive; HT1080NT lethal: inactive

What do the screens show for `COc1cc(CN(C2CCCCC2)S(=O)(=O)c2ccc(S(=O)(=O)N(C)C3CCCCC3)cc2)cc(OC)c1OC`?
TDP1 cell CPT: inconclusive; IL1B secr inh: inactive; HT1080 IDH1KD tx: inactive; DT40 TDP1 no CPT: inconclusive; HT1080NT lethal: inactive

How did COCC(C)NC(=O)Cc1ccc(F)cc1 (configuration not stated) do in these assays?
TDP1 cell CPT: inactive; IL1B secr inh: inactive; HT1080 IDH1KD tx: inactive; DT40 TDP1 no CPT: inactive; HT1080NT lethal: inactive
